Test results as given in article PMC4336329 (PLoS ONE, 2015).
The campaign covered roughly 310,000 compounds. About 14,000 (4.5%) showed an effect of 50% or more. Effects have a minus sign here. The sample as a whole holds a higher share of strong results than the screen did.

These compounds were tested against human ether-à-go-go-related gene (hERG) potassium channel (human, UniProt Q12809) (assay: primary screen, population patch clamp on CHO cells stably expressing hERG; higher = less effect of the substance).
Chain of human ether-à-go-go-related gene (hERG) potassium channel (Q12809 whole entry, looked up): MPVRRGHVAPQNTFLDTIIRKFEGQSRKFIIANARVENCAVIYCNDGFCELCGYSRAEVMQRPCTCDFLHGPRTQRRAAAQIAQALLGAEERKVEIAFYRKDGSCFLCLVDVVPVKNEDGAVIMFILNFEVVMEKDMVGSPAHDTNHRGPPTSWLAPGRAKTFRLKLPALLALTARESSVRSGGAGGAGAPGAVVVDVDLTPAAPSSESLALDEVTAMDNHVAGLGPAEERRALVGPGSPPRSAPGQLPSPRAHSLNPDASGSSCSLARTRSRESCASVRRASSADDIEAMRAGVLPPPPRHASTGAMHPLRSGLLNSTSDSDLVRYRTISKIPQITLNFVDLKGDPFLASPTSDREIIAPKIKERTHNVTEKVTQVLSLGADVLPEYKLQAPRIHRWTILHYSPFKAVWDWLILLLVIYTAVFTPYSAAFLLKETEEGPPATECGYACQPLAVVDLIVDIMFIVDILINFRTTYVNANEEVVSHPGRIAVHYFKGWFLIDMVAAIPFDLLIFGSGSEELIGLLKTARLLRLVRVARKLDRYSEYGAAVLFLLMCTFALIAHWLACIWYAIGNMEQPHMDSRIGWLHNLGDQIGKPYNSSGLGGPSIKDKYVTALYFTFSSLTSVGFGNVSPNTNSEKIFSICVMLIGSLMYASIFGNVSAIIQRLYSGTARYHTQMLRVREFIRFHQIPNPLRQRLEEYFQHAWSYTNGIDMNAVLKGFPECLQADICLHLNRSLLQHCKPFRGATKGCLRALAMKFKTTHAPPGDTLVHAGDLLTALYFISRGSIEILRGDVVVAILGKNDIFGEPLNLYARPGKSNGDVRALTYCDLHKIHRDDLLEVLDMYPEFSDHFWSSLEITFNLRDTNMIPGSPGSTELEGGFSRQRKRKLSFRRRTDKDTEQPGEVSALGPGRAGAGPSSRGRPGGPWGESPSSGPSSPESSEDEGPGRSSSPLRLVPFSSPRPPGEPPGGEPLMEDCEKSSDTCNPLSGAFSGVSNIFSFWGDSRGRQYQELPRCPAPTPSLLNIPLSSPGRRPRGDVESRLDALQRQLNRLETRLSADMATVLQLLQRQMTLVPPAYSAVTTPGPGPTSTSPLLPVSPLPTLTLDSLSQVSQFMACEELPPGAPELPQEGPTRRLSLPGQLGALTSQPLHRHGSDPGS
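Note: peak tail current of the secondary pulse compared with the same well before compound.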

SMILES	hERG current change (%, negative = inhibition) at 10uM [%]
CC1CCN(CCOc2cccc(Br)c2)CC1.O=C(O)C(=O)O	-20.3
COc1ccc(CNC(=O)C(C#N)c2nc3ccccc3nc2N2CCCC2)cc1 (centres unmarked)	10.1
CSc1ccc(CN2CCN(C(=O)c3ccc([N+](=O)[O-])cc3)CC2)cc1.O=C(O)C(=O)O	-77.2
N#Cc1nc(-c2ccco2)oc1NCCCn1ccnc1	-19.7
Cc1ccc2nc(SCc3cn4c(C)cc(C)nc4n3)[nH]c2c1	-20.9
COC(=O)c1ccc2c(c1)S(=O)(=O)NC(=NCCCN1CCOCC1)S2.Cl	-1
O=C(C#Cc1ccccc1)c1ccco1	5.83
Cc1ccc(S(=O)(=O)N2CCC(c3nnc(SCCN4CCCC4)n3C)CC2)cc1	17.7
CCCNC(=O)C1(CC2CC(c3ccccc3)=NO2)CCN(C(=O)Cc2ccc(F)cc2)CC1 (centres unmarked)	-64.6
CCc1ccc(CNC(=O)C2CCC(=O)N(CCc3ccc(Cl)cc3)C2)nc1 (centres unmarked)	-67
CC(C)N(O)C(=O)NC(C)(C)C	11.5
O=C(Nc1ccc(F)cc1)C(c1ccccc1)N1CCN(CC(=O)N2CCCC2)CC1 (centres unmarked)	-65.3
CCNc1nc(Oc2ccc(C(=O)OCC)cc2)nc(N2CCOCC2)n1	-6.59
Nc1nnc(SCC(=O)NC2CCCCCCC2)s1	16.9
Fc1ccc(-c2nnn(Cc3nc4ccccc4s3)n2)cc1	-11.2
Cc1ccc(NC2c3ncccc3C(=O)N2C2CCCCC2)cc1 (centres unmarked)	5.93
CC1CC(C)CN(CC(O)COCc2ccccc2F)C1.Cl (centres unmarked)	-23.4
O=C(CCC1CCCC1)N1CCC(N2CCCCCC2)CC1.O=C(O)C(=O)O	-29.9
O=C(Nc1ncccc1O)c1cccc(S(=O)(=O)NCc2ccccc2)c1	-20.3
Cc1ccc(N=Nc2c(N)n[nH]c2N)cc1	24.5
Cc1nnc(NC(=O)c2ccc(S(=O)(=O)N3CC(C)CC(C)C3)cc2)o1 (centres unmarked)	5.33
Cc1cccc(N2CCN(c3ccc(C(N)=O)cc3[N+](=O)[O-])CC2)c1C	21.7
COc1ccc(CNCCc2ccc(Cl)cc2Cl)cc1	-22.2
